Assay results from PubChem BioAssay (NCI).
Values joined by “and” are separate entries in the source; they are usually repeats but may differ in a detail not shown here. Identical values can stand only once. About 83,000 compounds went through this panel and 20% of them were active in at least one assay; those are over-represented in the sample as a whole.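 Single-concentration screen, 48 h exposure, 96-well plates. Endpoint: percent growth. Below 10 = active.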 A number with no mark means an inactive call. Active and inactive are the calls of the source.

Legend:
Test in all cases: NCI-60 one-dose screen, 48 h (100 = growth as untreated, 0 = no growth, -100 = all killed)
Settings in all cases: 10 µM
[1] = test system: T-47D breast
[2] = test system: BT-549 breast
[3] = test system: MDA-MB-435 melanoma
[4] = test system: SW-620 colon
[5] = test system: MCF7 breast
[6] = test system: HCT-116 colon
[7] = test system: HCC-2998 colon
[8] = test system: KM12 colon
[9] = test system: MDA-MB-468 breast

| SMILES | growth [1] | growth [2] | growth [3] | growth [4] | growth [5] | growth [6] | growth [7] | growth [8] | growth [9] |
| --- | --- | --- | --- | --- | --- | --- | --- | --- | --- |
| CN1C(=O)N(C)C2SC(N/N=C/c3ccc(F)cc3)=NC21 (configuration not stated) | 37.9% | 9.3% (active) | -28.8% (active) | 30.1% | 21.6% | 24.9% | 69.8% | 28.2% | -12.3% (active) |
| CN1CCN(c2ccc(Nc3nc(NCCCNC(=O)c4ccccc4)c4sccc4n3)cc2)CC1 | 54.3% | 138% | 64.4% | 60.6% | 38.4% | 30.9% | 83.2% | 54.4% | 68.4% |
| COc1ccc(C(=O)Nc2sc3c(c2C#N)CCC(=O)C3)cc1C(F)(F)F | -51.2% (active) | -58.3% (active) | -21.7% (active) | -30.7% (active) | -10.1% (active) | 0.735% (active) | 6.84% (active) | 10.4% | -38.9% (active) |
| CC(=O)OC[C@@]1(C)C2CC[C@]3(C)C(CC=C4C5CC(C)(C)CC[C@]5(C(=O)Nc5ccccc5)CC[C@]43C)[C@@]2(C)C[C@@H](OC(C)=O)[C@@H]1OC(C)=O (some centres not stated) | 15.3% | 47.7% | 45.7% | 36.3% | 24.4% | 25.4% | 42.3% | 49% | -4.16% (active) |
| O=C(Nc1cccc(-c2cn(-c3ccc4oc(=O)ccc4c3)nn2)c1)Nc1cc(C(F)(F)F)cc(C(F)(F)F)c1 | -0.405% (active) | 3.59% (active) | 49% | 56.6% | 17% | 29.1% | 33.1% | 33.2% | -23.3% (active) |
| O=C1CCC(N2Cc3cc(NC(=O)COc4ccccc4)ccc3C2=O)C(=O)N1 (configuration not stated) | 49.2% | 4.38% (active) | 88.1% | 55.2% | 70.3% | 103% | 83.5% | 74.5% | -25.1% (active) |
| COc1ccc(C=CC(=O)c2ccc(-n3c(C)nc4c(cnn4-c4ccccc4)c3=O)cc2)cc1 | 34.7% | 45% | 11.2% | 75.1% | 8.3% (active) | 9.71% (active) | 86.8% | 31.6% | 11.3% |
| O=C1Nc2ccc(Cl)cc2/C1=C/c1ccc(OCc2ccc(Br)cc2F)cc1 | 10.1% | 81.9% | 60.2% | 23.6% | 12.1% | -10.8% (active) | 77.5% | 59.1% | 92.6% and 48.8% |
| COc1ccc([C@H]2C(C(=O)c3ccc(Cl)cc3)C3(N[C@@H]2c2ccccc2)C(=O)Nc2ccc(Br)cc23)cc1 (some centres not stated) | 21.2% | 21.9% | -36.6% (active) | 7.87% (active) | -7.25% (active) | 1.73% (active) | -41% (active) | -5.82% (active) | -7.76% (active) |
| CC1(c2ccccc2)NC(=O)N(CC(=O)Nc2ccc(C(=O)/C=C/c3ccccc3)cc2)C1=O (configuration not stated) | 18.3% | 36% | -23% (active) | 32.4% | -19.6% (active) | -65% (active) | -15.6% (active) | -73% (active) | -2.64% (active) |
| OCCCNc1oc(-c2ccccc2)nc1[P+](c1ccccc1)(c1ccccc1)c1ccccc1 | 7.19% (active) | -40.5% (active) | 6.46% (active) | 11.5% | 0.534% (active) | 7.82% (active) | 2.5% (active) | -45.9% (active) | -41.3% (active) |
| Cc1ccc(NC(=O)NCn2c(=O)[nH]c3ccccc3c2=O)cc1 | 79.6% | 115% | 86.3% | 78.5% | 72% | 60.1% | 102% | 98.9% | 84.1% |
| c1ccc(C(=C(c2ccc(OCCN3CCCCC3)cc2)c2ccc(OCCN3CCCCC3)cc2)C2CCCC2)cc1 | -1.48% (active) | -54.7% (active) | -98.5% (active) | -62.6% (active) | -71.1% (active) | -62.8% (active) | -99.5% (active) | -80.5% (active) | -87.8% (active) |
| CCOC(=O)c1c(CSc2ccccc2)n(C)c2cc(CN(C)C)c(O)c(CN(C)C)c12 | 50.2% | 63.7% | 54% | 23.1% | 3.06% (active) | 10.9% | 12.1% | 40.4% | -4.94% (active) |
| C=CCn1c(SCC(=O)Nc2ccc(C(=O)/C=C/c3ccccc3)cc2)nnc1-c1c[nH]c2ccccc12 | 20.8% | 45.6% | -13.5% (active) | -28.2% (active) | -67.7% (active) | -52.4% (active) | -69.4% (active) | 6.81% (active) | -7.8% (active) |
| O=C(N/N=C/c1ccc(-c2cccc([N+](=O)[O-])c2)o1)c1[nH]c2ccc(Br)cc2c1-c1ccccc1 | 75.9% | 30.5% | 16.6% | 15.5% | 1.16% (active) | -53.2% (active) | 15% | 7.57% (active) | -3.87% (active) |
| CCOc1ccc(/C=N/NC(=O)Cn2nc(Cc3ccc([N+](=O)[O-])cc3)c3onc(C)c3c2=O)cc1 | 8.58% (active) | 55.2% | 49.7% | 15.2% | 9.23% (active) | -26% (active) | 29% | 51.3% | -30.7% (active) |
| COc1cc2c(cc1OC)CN(CCCCOc1cc(O)c3c(=O)cc(-c4ccccc4)oc3c1)CC2 | 1.69% (active) | 63.6% | 67.5% | 62.8% | 29.3% | 0.234% (active) | -7.68% (active) | 80.1% | -7.3% (active) |
| Cn1cc(-c2cc(N)n3nc(-c4c[nH]c5ccc(Br)cc45)cc3n2)c2cccnc21 | -75.7% (active) | -83.7% (active) | -77.7% (active) | -78.6% (active) | -78.5% (active) | -87.9% (active) | -97.8% (active) | -78.3% (active) | -92.1% (active) |
| COc1ccc2c(c1)N=C(C(=O)O)/C2=C/c1sc(Nc2ccc(O)cc2)nc1O | 45.4% | 55.4% | 8.85% (active) | 74.7% | 27.9% | 64.7% | 74.7% | 57.9% | 12.3% |
| O=C(CN1CCN(c2ncnc3c2cnn3-c2ccccc2)CC1)Nc1nncs1 | 27.9% | -85.9% (active) | 7.14% (active) | -23.9% (active) | 16.1% | 8.23% (active) | 59.7% | 4.55% (active) | -39.8% (active) |
| Cc1cccc(-c2nc(Nc3ccccc3C(=O)O)c3ccccc3n2)c1 | 26.8% | -0.675% (active) | 44.6% | 35.5% | 24% | 22.7% | 27.1% | 30% | -15.1% (active) |
| O=C(Nc1ccc(OCc2ccccc2)cc1)Nc1ccc(Cl)c(C(F)(F)F)c1 | -2.54% (active) | -15.9% (active) | -1.55% (active) | 13% | 2.34% (active) | 2.43% (active) | 21.4% | 1.83% (active) | -36% (active) |
| O=C1Nc2ccc(Cl)cc2/C1=C/c1ccc(OCc2ccccn2)cc1 | 69% | 78.8% | 76.9% | 47.5% | 28.9% | 28.5% | 105% | 78.8% | 50.4% |
| Cc1ccc(C(=O)NNC(=O)CSc2nc3ccccc3c(=O)[nH]2)cc1 | 95.8% | 94.2% | 101% | 103% | 92.3% | 107% | 105% | 107% | 84.6% |
| CCN1CCN(c2ccc(NC(=O)Nc3ccc(-c4cc(C(=O)NC(C)C)c5ncccc5n4)cc3)cc2C(F)(F)F)CC1 | -66.5% (active) | -82.1% (active) | -92.9% (active) | -69.8% (active) | -89.9% (active) | -94% (active) | -98.2% (active) | -83.7% (active) | -91.1% (active) |
| O=C(N/N=C/c1ccc(B(O)O)o1)c1[nH]c2ccc(Br)cc2c1-c1ccccc1 | 36.4% | 41% | -53.2% (active) | 26.2% | 13.8% | 7.23% (active) | 8.58% (active) | 15.4% | -3.94% (active) |
| COc1cc(NC(=O)c2cc(-c3ccc(F)cc3F)ccc2O)cc(OC)c1OC | -10.1% (active) | 4.31% (active) | 36.2% | 55.3% | 38.9% | 42.5% | 63.9% | 29.8% | 15% |
